Pf Dd2 inh = blocks growth of Plasmodium falciparum Dd2 parasites; P. falciparum Dd2 growth, SYBR Green, 72 h; stronger effect = lower value; activity change, % at 10 µM; 94,000 tested, 2.3% active; AID 1159554; in the data active = activity change below about -80%; inconclusive = no clear call, values can overlap the other calls
T cruzi growth-1 = T. cruzi proliferation inhibition; T. cruzi beta-gal in NIH3T3, GalScreen luminescence, 90 h; inhibition, % at 8.34 µM; 77,000 tested, 5.9% active; AID 624255;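 active = mean inhibition above about 93%, with at least 55% of replicates each passing it, limit read from the data, passing the limit was not always enough; inconclusive = only one of those two conditions holds; inactive = neither condition holds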
C diff HTS = C. difficile growth inhibition. AID 1259249. growth activity, negative = inhibition, % at 16 µg/mL (by protocol). 86,000 tested, 0.25% active. Clostridium difficile clinical isolate growth, OD600, 24 h; stronger effect = lower value;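 active = mean growth activity at or below -80% and every replicate also at or below -80%; inconclusive = mean at or below -80% but some replicate above -80%; inactive = mean growth activity above -80%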;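 note: 0% = DMSO wells and -100% = levofloxacin 16 µg/mL wells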
T cruzi growth-2 = blocks T. cruzi growth in NIH3T3 host cells | shares compounds with T cruzi growth-1 | T. cruzi beta-gal in NIH3T3, GalScreen luminescence, 90 h | inhibition, % at 8.35 µM | 5,600 tested, 72% active;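 active = mean replicate inhibition above about 95% and at least 55% of replicates individually reaching it, limit read from the data; inconclusive = only one of the two criteria is met; inactive = neither criterion is met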
T cruzi growth-3 = inhibitors of T. cruzi proliferation. 5,600 tested, 21% active. AID 651740. inhibition, % at 2.09 µM. shares compounds with T cruzi growth-1. T. cruzi beta-gal in NIH3T3, GalScreen luminescence, 90 h;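 active = mean inhibition above about 95%, with at least 55% of replicates also reaching it, limit read from the data; inconclusive = meets just one of the two conditions; inactive = meets neither condition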;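 note: plate controls were neutral control median for no effect and positive control median for full effect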
NIH3T3 tox = kills mouse NIH/3T3 fibroblasts | shares compounds with T cruzi growth-1 | 5,600 tested, 14% active | cytotoxicity (signal decrease), % at 8.35 µM | AID 651742 | NIH/3T3 viability, CellTiter-Glo ATP luminescence, 90 h;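 active = mean signal decrease across replicates above about 35% based on untreated-well scatter, with enough replicates individually passing, limit read from the data; inconclusive = no rule stated though some were filed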;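 note: 0% = median of neutral control wells and 100% = median of positive control wells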
3T3 cytotox 2 = kills mouse NIH/3T3 fibroblasts. 5,600 tested, 56% active. inhibition, % at 24.9 µM. shares compounds with T cruzi growth-1. NIH/3T3 viability, CellTiter-Glo ATP luminescence, 90 h;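 active = mean loss of cell viability signal at or above a set limit, and enough replicates individually reaching it; inconclusive = meets only the mean limit or only the replicate share; inactive = meets neither condition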;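 note: 0% = median of neutral control wells and 100% = median of positive control wells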
Numbers without * were called inactive; ! = not confirmed by another sample. Hits are enriched below; roughly 6.8% of the tested compounds scored in any of these assays.

For C[C@@H]1CN([C@H](C)CO)C(=O)Cc2cc(NS(=O)(=O)c3ccc(Cl)cc3)ccc2O[C@H]1CN(C)Cc1ccc(Oc2ccccc2)cc1 the results were Pf Dd2 inh -5, T cruzi growth-1 47 and C diff HTS 85.
C[C@H]1CN([C@@H](C)CO)C(=O)c2cc(C#Cc3ccccc3F)cnc2O[C@H]1CN(C)S(=O)(=O)c1ccccc1F was read as Pf Dd2 inh -39, T cruzi growth-1 97*!, C diff HTS -2, T cruzi growth-2 107*, T cruzi growth-3 77, NIH3T3 tox 60* and 3T3 cytotox 2 40*.
Screening C[C@@H]1CCCCO[C@H](CN(C)C(=O)Nc2ccc3c(c2)OCO3)[C@@H](C)CN([C@H](C)CO)C(=O)c2cc(NC(=O)c3ccncc3)ccc2O1 returned Pf Dd2 inh 46, T cruzi growth-1 5 and C diff HTS 3.
Screening C[C@H]1CN([C@@H](C)CO)S(=O)(=O)c2ccc(C3=CCCCC3)cc2O[C@H]1CN(C)S(=O)(=O)c1ccc(F)cc1 returned Pf Dd2 inh -83*, T cruzi growth-1 125*, C diff HTS 14, T cruzi growth-2 109*, T cruzi growth-3 105*, NIH3T3 tox -10 and 3T3 cytotox 2 50*.
Screening COc1ccccc1C#Cc1ccc2c(c1)O[C@H](CN(C)Cc1ccccc1)[C@@H](C)CN([C@H](C)CO)S2(=O)=O returned Pf Dd2 inh -77, T cruzi growth-1 114*, C diff HTS 4, T cruzi growth-2 99*, T cruzi growth-3 112*, NIH3T3 tox -47 and 3T3 cytotox 2 -16.
For COCC(=O)N(C)C[C@@H]1Oc2cc(C#Cc3ccccc3)ccc2S(=O)(=O)N([C@H](C)CO)C[C@H]1C the results were Pf Dd2 inh -77, T cruzi growth-1 71 and C diff HTS -12.
`C[C@@H]1CN([C@@H](C)CO)S(=O)(=O)c2ccc(Br)cc2O[C@H]1CN(C)Cc1ccccc1F` gave Pf Dd2 inh -16 and C diff HTS 5.
`Cc1cccc(-c2ccc([C@H]3[C@@H](CO)N4CCCCN(CCC(F)(F)F)C[C@H]34)cc2)c1` gave Pf Dd2 inh -85*, T cruzi growth-1 105*, C diff HTS 33, T cruzi growth-2 100*, T cruzi growth-3 102*, NIH3T3 tox 32 and 3T3 cytotox 2 105*.
For C[C@H]1CN([C@@H](C)CO)C(=O)c2cccc(NC(=O)c3ccc(-c4nccs4)cc3)c2O[C@H]1CN(C)Cc1ccc2c(c1)OCO2 the results were Pf Dd2 inh -18, T cruzi growth-1 -84 and C diff HTS 1.
Screening CC(C)C#Cc1ccc([C@H]2[C@@H](CO)N3CCCCN(S(=O)(=O)Cc4ccccc4)C[C@H]23)cc1 returned Pf Dd2 inh -66, T cruzi growth-1 103*, C diff HTS 8, T cruzi growth-2 105*, T cruzi growth-3 73, NIH3T3 tox 58* and 3T3 cytotox 2 105*.
COc1ccc(NC(=O)N(C)C[C@@H]2Oc3ncc(C#CCC(C)C)cc3C(=O)N([C@@H](C)CO)C[C@@H]2C)cc1 was read as Pf Dd2 inh -20, T cruzi growth-1 -21 and C diff HTS -3.
For COc1cccc(-c2ccc([C@H]3[C@@H](CO)N4CCCCN(C(=O)NC(C)C)C[C@@H]34)cc2)c1 the results were Pf Dd2 inh 25, T cruzi growth-1 105*, C diff HTS -22, T cruzi growth-2 101*, T cruzi growth-3 41, NIH3T3 tox 11 and 3T3 cytotox 2 3.
`Cc1ccc(S(=O)(=O)N(C)C[C@@H]2Oc3c(NS(=O)(=O)c4ccc(F)cc4)cccc3C(=O)N([C@H](C)CO)C[C@H]2C)cc1` gave Pf Dd2 inh 36, T cruzi growth-1 12 and C diff HTS -1.
`COc1cccc(CN2[C@@H](CO)[C@@H](c3ccccc3)C23CN(C(=O)C2CCOCC2)C3)c1` gave Pf Dd2 inh -40 and C diff HTS -6.
For C[C@H](CO)N1C[C@H](C)[C@@H](CN(C)Cc2ccccc2)Oc2cc(-c3ccncc3)ccc2S1(=O)=O the results were Pf Dd2 inh -69, T cruzi growth-1 117*, C diff HTS -2, T cruzi growth-2 99*, T cruzi growth-3 103*, NIH3T3 tox 71* and 3T3 cytotox 2 76*.
`C[C@@H]1CN([C@@H](C)CO)C(=O)c2cc(NS(=O)(=O)c3cn(C)cn3)ccc2O[C@@H](C)CCCCO[C@@H]1CN(C)C(=O)c1ccncc1` gave Pf Dd2 inh 23, T cruzi growth-1 13 and C diff HTS 3.
Screening CO[C@H]1CN(C)C(=O)c2ccc(NC(=O)Nc3cccc(F)c3)cc2OC[C@@H](C)N(C(=O)C2CC2)C[C@H]1C returned T cruzi growth-1 -9.
Screening C[C@@H]1CN([C@@H](C)CO)C(=O)c2cc(NC(=O)Nc3cccc4ccccc34)ccc2O[C@@H](C)CCCCO[C@H]1CN(C)C(=O)c1ccccc1 returned Pf Dd2 inh 3, T cruzi growth-1 41 and C diff HTS -4.
CNC[C@H]1Oc2ncc(C#Cc3ccccc3F)cc2C(=O)N([C@@H](C)CO)C[C@H]1C was read as Pf Dd2 inh -31 and C diff HTS -1.
`CNC[C@@H]1OCCCC[C@@H](C)Oc2ccc(NC(=O)CCC(F)(F)F)cc2C(=O)N([C@H](C)CO)C[C@H]1C` gave Pf Dd2 inh 21, T cruzi growth-1 19 and C diff HTS 7.
For C[C@H](CO)N1C[C@H](C)[C@@H](CN(C)Cc2ccncc2)OCCCC[C@H](C)Oc2ccc(NC(=O)Nc3ccc(C(F)(F)F)cc3)cc2C1=O the results were Pf Dd2 inh -25, T cruzi growth-1 101*, C diff HTS 14, T cruzi growth-2 103*, T cruzi growth-3 82, NIH3T3 tox -29 and 3T3 cytotox 2 42*.
For COc1ccc(S(=O)(=O)Nc2ccc3c(c2)C(=O)N([C@H](C)CO)C[C@H](C)[C@H](CN(C)Cc2ccc4c(c2)OCO4)O3)cc1 the results were Pf Dd2 inh -20 and C diff HTS 1.
O=C(NCC(F)(F)F)[C@H]1[C@H](CO)[C@H]2Cn3c(cccc3=O)[C@@H]1N2C(=O)C1CCC1 was read as Pf Dd2 inh 18, T cruzi growth-1 3 and C diff HTS 1.

Compound activity as filed in PubChem.
